Key:
Experiment in all cases: cross-linking mass spectrometry
Settings in all cases: TSTO, in cells
[1] = target: YWHAB (UniProt P31946)
[2] = target: YWHAH (UniProt Q04917)
[3] = target: YWHAZ (UniProt P63104)
Sequence of YWHAZ (P63104 whole entry): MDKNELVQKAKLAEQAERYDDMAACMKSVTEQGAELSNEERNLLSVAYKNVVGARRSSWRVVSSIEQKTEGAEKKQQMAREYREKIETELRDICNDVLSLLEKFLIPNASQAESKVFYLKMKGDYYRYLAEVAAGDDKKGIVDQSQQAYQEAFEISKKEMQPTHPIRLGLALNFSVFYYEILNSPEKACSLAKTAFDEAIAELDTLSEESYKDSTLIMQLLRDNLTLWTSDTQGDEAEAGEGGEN

Sequence of YWHAE, P62258 (P62258 whole entry): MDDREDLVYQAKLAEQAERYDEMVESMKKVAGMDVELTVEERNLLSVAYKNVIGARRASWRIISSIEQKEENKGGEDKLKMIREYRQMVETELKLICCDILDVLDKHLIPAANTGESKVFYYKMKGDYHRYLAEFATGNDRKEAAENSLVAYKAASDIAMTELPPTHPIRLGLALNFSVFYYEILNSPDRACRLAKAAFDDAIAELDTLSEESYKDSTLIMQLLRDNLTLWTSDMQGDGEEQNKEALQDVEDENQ
Sequence of YWHAQ, P27348 (P27348 whole entry): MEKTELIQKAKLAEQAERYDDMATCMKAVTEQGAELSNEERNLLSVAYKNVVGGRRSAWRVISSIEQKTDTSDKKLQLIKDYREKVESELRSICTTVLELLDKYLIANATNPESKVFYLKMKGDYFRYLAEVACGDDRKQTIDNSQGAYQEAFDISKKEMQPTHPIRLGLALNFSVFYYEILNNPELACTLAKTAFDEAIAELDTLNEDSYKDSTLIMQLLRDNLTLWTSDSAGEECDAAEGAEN
Sequence of YWHAG, P61981 (P61981 whole entry): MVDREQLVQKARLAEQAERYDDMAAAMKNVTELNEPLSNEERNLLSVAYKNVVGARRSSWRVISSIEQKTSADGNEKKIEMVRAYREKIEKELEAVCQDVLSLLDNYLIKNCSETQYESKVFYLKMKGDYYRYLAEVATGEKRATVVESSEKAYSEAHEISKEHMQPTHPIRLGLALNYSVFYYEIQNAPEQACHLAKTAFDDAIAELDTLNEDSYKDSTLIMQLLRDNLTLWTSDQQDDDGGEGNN
Sequence of YWHAB (P31946 whole entry): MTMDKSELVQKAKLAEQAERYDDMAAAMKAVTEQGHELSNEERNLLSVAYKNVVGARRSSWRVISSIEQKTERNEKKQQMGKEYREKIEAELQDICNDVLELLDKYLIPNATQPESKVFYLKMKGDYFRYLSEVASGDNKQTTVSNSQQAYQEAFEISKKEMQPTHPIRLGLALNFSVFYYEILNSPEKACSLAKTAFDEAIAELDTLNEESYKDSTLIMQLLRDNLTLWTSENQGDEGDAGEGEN
Sequence of YWHAH (Q04917 whole entry): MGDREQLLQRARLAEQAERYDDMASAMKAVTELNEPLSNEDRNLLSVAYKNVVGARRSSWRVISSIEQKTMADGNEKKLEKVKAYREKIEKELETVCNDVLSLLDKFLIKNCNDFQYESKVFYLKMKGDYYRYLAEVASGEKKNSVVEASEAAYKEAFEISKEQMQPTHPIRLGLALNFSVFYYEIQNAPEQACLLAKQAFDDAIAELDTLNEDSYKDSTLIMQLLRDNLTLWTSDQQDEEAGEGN

For YWHAQ, P27348, the cross-linked residues [1] was “K85 - K11”.
In the case of YWHAE, P62258, the cross-linked residues [2] was “K12 - K69” and the cross-linked residues [3] was “K12 - K68”.
YWHAG, P61981 was tested, and the cross-linked residues [3] was “K10 - K85”.

From PMC12215968
